Screens from PubChem.
ASM inhibitor: Inhibitors of Secretory Acid Sphingomyelinase (S-ASM): qHTS. placental ASM, HMU-PC fluorogenic substrate, 60 min. 340,000 tested, 0.006% active. Potency, µM (series often up to 57.5 µM), for the others: top-dose activity change, negative = inhibition, actives largely listed as inhibitors. Sphingomyelin phosphodiesterase (Homo sapiens), P17405; also: potency is read from the fitted curve at half-maximal effect
Target sequence (P17405 47-631 limits assumed): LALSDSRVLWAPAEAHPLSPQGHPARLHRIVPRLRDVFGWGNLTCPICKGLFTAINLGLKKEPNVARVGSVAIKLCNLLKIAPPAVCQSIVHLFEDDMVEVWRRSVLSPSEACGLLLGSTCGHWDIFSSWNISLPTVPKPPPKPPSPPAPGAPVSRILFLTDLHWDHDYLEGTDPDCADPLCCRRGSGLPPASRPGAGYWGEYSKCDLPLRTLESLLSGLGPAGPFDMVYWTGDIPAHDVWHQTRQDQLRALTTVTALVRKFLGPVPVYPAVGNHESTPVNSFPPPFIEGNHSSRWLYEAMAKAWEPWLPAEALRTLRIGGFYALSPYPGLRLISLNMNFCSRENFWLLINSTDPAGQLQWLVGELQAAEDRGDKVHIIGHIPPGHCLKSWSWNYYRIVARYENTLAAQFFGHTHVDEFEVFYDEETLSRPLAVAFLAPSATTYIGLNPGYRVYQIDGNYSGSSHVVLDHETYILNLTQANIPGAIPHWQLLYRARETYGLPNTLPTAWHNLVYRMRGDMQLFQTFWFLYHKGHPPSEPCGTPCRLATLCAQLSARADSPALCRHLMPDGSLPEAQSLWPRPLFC
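Steps: dispense placental human ASM, pin compound, wait 10 min at room temperature, add HMU-PC0 substrate at 9 uM final, incubate 60 min at 37 °C, add stop solution raising pH to 10, read fluorescence.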
IL1B secr inh: qHTS for Inhibitors of Inflammasome Signaling: IL-1-beta AlphaLISA Primary Screen | THP-1 LPS/ATP IL-1B secretion, AlphaLISA, 16 h; active compounds read low | activity change, % at 57.5 µM | 360,000 tested, 4.7% active; in the data active = activity change below about -50%; inconclusive = mostly about -30% to -49%; also: % is scaled to controls: 0 for no effect and ±100 for the full control effect
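THP-1 cells pretreated 1 hr with compounds (up to 57.5 uM final), then stimulated with LPS (250 ng/mL final) plus ATP (1.25 mM final); secreted IL-1B measured by AlphaLISA after 16 hr, decreased signal indicating inhibition.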
TGFb inhibitor: qHTS for Inhibitors of TGF-b. HepG2 CAGA-GFP TGF-b/SMAD3 reporter, GFP fluorescence, 18 h; TGF-beta stimulated, 500 pg/mL final. Potency, µM (series often up to 46.1 µM), inactives show at the highest dose activity, negative = inhibition, hits mostly inhibitors. 410,000 tested, 1.2% active. AID 588855, 2011; also: potency is read from the fitted curve at half-maximal effect; % is scaled to controls: 0 for no effect and ±100 for the full control effect; nearly all actives have a fitted effect of over 65% in size
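Inhibition of TGF-beta-driven CAGA-GFP reporter expression in HEPG2 cells is measured by cellular GFP fluorescence after 18 h stimulation with 500 pg/mL recombinant TGF-beta in 1% FBS medium at 37 degrees C.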
HepG2 tox: qHTS for Inhibitors of TGF-b: Cytotox Counterscreen | HepG2 CAGA-GFP viability, ATP luminescence, 18 h | Potency, µM (titrated, usually from 46.1 µM), for the others: at the highest dose activity change, negative = cytotoxicity, usual class: cytotoxic | 410,000 tested, 0.76% active | AID 588856, 2011; also: potency is read from the fitted curve at half-maximal effect
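CellTiter-Glo luminescence gave cytotoxicity after 18 hours at 37 degrees C. The cells were HepG2 CAGA-GFP in 1% FBS DMEM, stimulated with 500 pg/mL TGF-beta after compound addition. %Activity was normalised to no-cell wells (complete cell-killing) and DMSO (no toxicity), and curves were fitted and classified.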
DT40 TDP1 no CPT: qHTS for Inhibitors of human tyrosyl-DNA phosphodiesterase 1 (TDP1): qHTS in cells in absence of CPT; DT40 Tdp1-/- hTDP1 cells, no CPT, ATP luminescence, 48 h; Potency, µM (doses to about 46.2 µM), without a hit: at the highest dose activity change, negative = growth inhibition, actives largely listed as inhibitors; 420,000 tested, 15% active; AID 686978, 2013; also: potency is read from the fitted curve at half-maximal effect; % is scaled to controls: 0 for no effect and ±100 for the full control effect; nearly all actives have a fitted effect of over 55% in size
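Growth kinetics read by CellTiter-Glo luminescence after ≥48 hr at 37 °C. Cells: DT40 Tdp1-/- stably carrying human TDP1, 400 per well, compound exposure in the absence of CPT (DMSO vehicle).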
DT40 TDP1 CPT: qHTS for Inhibitors of human tyrosyl-DNA phosphodiesterase 1 (TDP1): qHTS in cells in presence of CPT. chicken DT40 Tdp1-/-;hTDP1 cells + 20 nM CPT, ATP luminescence, 48 h. Potency, µM (highest dose often 46.2 µM), without a hit: at the highest dose activity change, negative = growth inhibition, usual class: inhibitors. 420,000 tested, 12% active. AID 686979, 2013; also: potency is read from the fitted curve at half-maximal effect; % is scaled to controls: 0 for no effect and ±100 for the full control effect; nearly all actives have a fitted effect of over 55% in size
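Chicken DT40 Tdp1-/- cells complemented with human TDP1, 400 cells/well, exposed to compounds plus 20 nM camptothecin for at least 48 h at 37 C; viability read as ATP content by CellTiter-Glo luminescence.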
The depositor's hits bear a star; ? = inconclusive; nt = not tested or not shown; [ ] = dose if it differs, or a comment. Shown are actives, neighbours in structure and some others; about 19% of the full set was active somewhere. Unless noted, calls follow the shape of the dose curve; as a rule, active = well fitted curve in the direction sought with a large enough effect; inconclusive = small, poorly fitted or top-dose-only effect, or another doubt; inactive = no such curve, though single readings can be large; an effect the other way counts as inactive or inconclusive.

SMILES	ASM inhibitor	IL1B secr inh	TGFb inhibitor	HepG2 tox	DT40 TDP1 no CPT	DT40 TDP1 CPT
C=CCn1c(=O)/c(=C/c2ccc(O)cc2)s/c1=C(/C#N)c1nnc2n1CCCCC2	-6.8%	?	5.2%	-4.6%	23.1µM*	18.4µM*
Cc1nnc(SCC(=O)Nc2ccc(F)cc2F)n(N)c1=O	1.7%	-10.5	1.5%	16.8%	-7.1%	-0.1%
O=C(CN1C(=O)COc2ccc(S(=O)(=O)N3CCCC3)cc21)N1CCN(c2ccc(F)cc2)CC1	nt	nt	-2.5%	-16.0%	nt	nt
Cc1ccccc1Cc1nc2cccnc2n1C1CCN(C(=O)CC2NC(=O)c3ccccc32)CC1 (stereo not given)	nt	nt	nt	nt	?	-5.2%[9.04 µM]
NCCCCNS(=O)(=O)c1ccc2c(Cl)cccc2c1	nt	nt	nt	nt	11.9µM*	11.9µM*
CC1CN(CC(=O)Nc2nc(-c3ccc(Cl)cc3)cs2)CC(C)O1 (stereo not given)	-3.1%	?	?	-1.1%	23.1µM*	?
O=C(CN1CCN(Cc2ccccc2)CC1)Nc1ccccc1-c1ccccc1	5.9%	-22.0	?	-16.7%	29.1µM*	25.9µM*
CCN1CCN(c2cc(C)c3cc(NC(=O)c4ccc(OC)c(OC)c4)ccc3n2)CC1	140.7%	-26.1	74.5%	-30.8%	16.4µM*	14.6µM*
Cc1ccc(NC(=O)CSc2nc(-c3ccco3)cc(C(F)(F)F)n2)cc1C	4.3%	23.9	-19.2%	-33.4%	3.66µM*	2.31µM*
Cc1ccc(CNC(=O)C2CCN(c3nc(C)cc(C)n3)CC2)cc1	0.0%	-0.2	-6.6%	-11.4%	-24.4%	-8.5%
CCC1CCCCN1Cc1nc2c(c(=O)n(C)c(=O)n2C)n1CC(C)C (stereo not given)	-2.2%	22.5	16.7%	-3.0%	?	?
Cc1ccc(NC(=O)CNNC(=O)c2cccc([N+](=O)[O-])c2)cc1[N+](=O)[O-]	1.9%	7.4	-3.5%	-4.9%	?	4.6%
C[C@H](NC(=O)c1nc[nH]c1C(=O)N1CCNCC1)C(=O)OC(C)(C)C	0.4%	24.7	-1.0%	-9.9%	2.5%	6.6%
Cc1ccc(Nc2c(-c3ccccc3O)nc3cnccn23)cc1	-28.7%	?	-6.2%	38.1%	?	?
CN1C[C@@H]2[C@@H]3C(=O)N(Cc4ccccc4)C(=O)[C@@H]3[C@](Cc3ccccc3)(C1=O)N2C(=O)c1ccc(C(C)(C)C)cc1	-4.4%	-88.5*	?	-13.4%	16.4µM*	16.4µM*
CCOc1ccc(S(=O)(=O)NCCc2sc3nc(-c4ccc(F)cc4)nn3c2C)cc1	nt	nt	?	-37.3%	14.6µM*	?
O=C(NCc1cccc(Cl)c1)C1Cc2c(-c3ccccc3Oc3ccccc3)ccnc2O1 (stereo not given)	nt	-11.7	?	-28.0%	?	23.1µM*
COc1ccc(NC(=O)CSCc2cnn(-c3ccccc3)c2-n2cccc2)cc1	nt	nt	-7.5%	-22.6%	16.4µM*	?
O=C(COC(=O)c1nc(Cl)c(Cl)c(Cl)c1Cl)NCc1ccccc1	-8.4%	-88.8*	?	-23.4%	-15.7%	?
COc1cc(/C=C2\SC(=Nc3ccc(O)cc3)NC2=O)cc(OC)c1O	6.1%	90.8	-1.7%	1.0%	5.17µM*	20.6µM*
Oc1ccc(Br)cc1-c1nc2cnccn2c1NC1CCCC1	-5.0%	-92.7*	-28.3%	11.2µM*	?	?
C/C(=N\NC(=S)NCCc1ccccc1)c1cccs1	-0.8%	36.6	?	-23.7%	5.17µM*	5.17µM*
CCc1c(C)sc2c1CCN(Cc1cccc(F)c1)C2c1ccccc1 (stereo not given)	nt	nt	-25.0%	-25.0%	11.6µM*	?
